In PubChem BioAssay AID1851 (National Center for Advancing Translational Sciences (NCATS), 2009):
Hit rate of the full screen: of about 16,000 compounds, about 5,100 (32%) were called active. Not shown: some 25% with an inconclusive outcome. Calls follow the shape of the dose curve; as a rule, active = well fitted curve in the direction sought with a large enough effect; inconclusive = small, poorly fitted or top-dose-only effect, or effect the other way; inactive = no such curve, though single readings can be large or run the other way. The list shows a part of the results.

Target: Cytochrome P450 3A4 (Homo sapiens) (UniProt P08684)
Sequence (P08684 whole entry, looked up): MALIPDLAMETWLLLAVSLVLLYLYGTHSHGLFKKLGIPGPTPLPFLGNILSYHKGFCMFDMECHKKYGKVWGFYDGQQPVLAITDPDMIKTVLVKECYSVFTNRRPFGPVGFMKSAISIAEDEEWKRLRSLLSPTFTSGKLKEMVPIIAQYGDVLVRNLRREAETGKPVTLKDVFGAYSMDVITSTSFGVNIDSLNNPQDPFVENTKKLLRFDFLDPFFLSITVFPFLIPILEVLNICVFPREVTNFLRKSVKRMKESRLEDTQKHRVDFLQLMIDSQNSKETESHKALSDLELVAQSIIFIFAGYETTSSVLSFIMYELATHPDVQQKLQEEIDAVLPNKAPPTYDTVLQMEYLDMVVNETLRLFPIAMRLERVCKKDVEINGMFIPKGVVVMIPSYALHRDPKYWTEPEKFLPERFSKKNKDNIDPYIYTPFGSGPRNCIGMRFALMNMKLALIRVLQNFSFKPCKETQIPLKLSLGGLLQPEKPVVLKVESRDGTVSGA
Experiment: Cytochrome panel assay with activity outcomes
Settings: recombinant CYP, pro-luciferin dealkylation, luminescence, p450-cyp3a4; series mostly up to 57.1 µM
% is scaled to controls: 0 for no effect and ±100 for the full control effect.

activity, negative = inhibition, inactive:
CC(=O)Nc1nnc(S(N)(=O)=O)s1 -10.2% [at 25.6 µM], COC(=O)c1cc(/C=C/c2ccccc2)on1 -3.05% [at 2.29 µM], S=c1c2[nH]cnc2ncn1CCSc1ncnc2nc[nH]c12 -9.42% [at 11.4 µM], O=C(Oc1ccccc1N1C(=O)C2CCCCC2C1=O)c1ccccc1 (stereo not drawn) -1.02% [at 2.29 µM], Cc1cc2ccc(OC(=O)c3ccc(N=C(N)N)cc3)cc2oc1=O -27.2% [at 11.4 µM], O=C(O)c1cc(N=Nc2ccc([N+](=O)[O-])cc2)ccc1O -6.97% [at 11.4 µM], Cc1ccc(S(=O)(=O)N=Nc2c(O)[nH]c3cc(O)c(C(=O)O)cc23)cc1 -1.68% [at 11.4 µM], CC(C)[C@H](NC(=O)OC(C)(C)C)[C@@H](O)CC(=O)C(C)(C)C -11% [at 11.4 µM], CC(C)(C)N1C(=O)[C@H]2[C@H]3[C@H](O)[C@H](O)C/C(=N/NC(=O)OCc4ccccc4)[C@H]3CC[C@@H]2C1=O -22.6% [at 11.4 µM], Cc1ccc(/C=C/c2nnc(-c3cccs3)o2)cc1 6.75% [at 2.29 µM], COc1ccc(C(=O)n2c(SC)nc3cc4c(cc32)OCCO4)cc1 -12% [at 2.29 µM], COC(=O)c1cc(=O)[nH]c(=O)[nH]1 0.116% [at 11.4 µM]

AC50, active:
NNC(=O)CCSc1ccccc1 3.98 µM, COCCCNC(=O)CN(c1ccc(OC)cc1)S(=O)(=O)c1ccc(NC(C)=O)cc1 12.6 µM, Cc1ccc(C(=O)NNC(=O)CSc2nnc3c(n2)[nH]c2ccc(F)cc23)cc1 1.58 µM, COc1ccc(OC)c2[nH]c(=O)c(CCNS(=O)(=O)c3ccc(C)cc3)cc12 7.94 µM, O=C(/C=C\NCC(=O)c1ccccc1)c1ccccc1 15.8 µM, Cn1cc([N+](=O)[O-])c(C(=O)Nc2cc(Oc3cccnc3)cc([N+](=O)[O-])c2)n1 0.501 µM, O=C(Oc1ccccc1)N1CCC[C@@]2(CCN(c3ccncc3)C2)C1 12.6 µM, COc1ccccc1CCn1c(=O)c(-c2ccc(F)cc2)nc2cncnc21 3.98 µM, N#C/C(=C\c1ccc(N2CCCC2)c([N+](=O)[O-])c1)c1nc2ccccc2[nH]1 1.58 µM, CC[N+](C)(CC)CCC[n+]1c(-c2ccccc2)c2cc(N)ccc2c2ccc(N)cc21 15.8 µM, COc1cccc(-c2nccc(NCc3cnc(C)cn3)n2)c1 6.31 µM, O=C(CCCCCn1c(=O)[nH]c2ccsc2c1=O)NCc1ccc2c(c1)OCO2 0.631 µM, Cc1cnc(CNc2nc(-c3ccccc3C(F)(F)F)nc3ccccc23)cn1 5.01 µM, COc1ccccc1-c1cc(NCc2cccnc2)ncn1 5.01 µM, S=C(NCc1ccco1)N1CCN(C(c2ccccc2)c2ccccc2)CC1 12.6 µM, COc1ccccc1CC(=O)O/N=C(\N)Cc1cccc2ccccc12 15.8 µM, FC(F)(F)c1ccccc1-c1cncnc1NCCN1CCOCC1 0.794 µM, O=C(NCc1cccs1)C1CCN(S(=O)(=O)c2cccc3nsnc23)CC1 12.6 µM, COCCn1c(=O)c(CCc2ccccc2)nc2cncnc21 7.94 µM, CCCCCCCCCCCCCCCC(=O)NC[C@@H](COP(=O)([O-])OCC[N+](C)(C)C)OCC 25.1 µM, CC(C)C(NC(=O)C12CC3CC(CC(C3)C1)C2)C(=O)NC1=NCCS1 (stereo not drawn) 15.8 µM, CC1(C)c2ssc(=S)c2-c2ccccc2N1C(=O)CSC1=NCCS1 1.78 µM, C=CCn1c(C)cc(C(=O)CN2C(=O)c3ccccc3C2=O)c1C 2.82 µM, COc1ccccc1-c1cncnc1NCc1cnc(C)cn1 1.26 µM, COc1ccccc1NC(=O)CSc1nc2ccccc2cc1Cc1ccccc1 2.82 µM, O=C(CCN1C(=O)C2C3C=CC(C3)C2C1=O)Nc1c(F)cccc1F (stereo not drawn) 3.98 µM, COc1ccc2[nH]cc(CCNc3ncncc3-c3c(C)noc3C)c2c1 0.794 µM, c1nc(NCCN2CCOCC2)c2cc(-c3ccc4c(c3)OCO4)ccc2n1 5.01 µM, COc1cc(O)oc1C=Nc1ccc(C(F)(F)F)cc1 8.91 µM, C#CCSc1nnc(-c2cc3c(C(F)(F)F)nn(C)c3s2)n1C 7.94 µM

AC50, inactive:
CN(C)c1ncc2nc(-c3cccc(C#N)c3)c(=O)n(C[C@H]3CCCO3)c2n1, CCC1(c2ccccc2)C(=O)NCNC1=O, CC(=O)N(O)CCCCCNC(=O)CCC(=O)N(O)CCCCCNC(=O)CCC(=O)N(O)CCCCCN, COC(=O)CNC(=O)CCCCC(=O)NCC(=O)OC, Cc1cc(=O)c2ccccc2[nH]1, O=C(c1csnn1)N1CCC2(CC1)CCN(c1ccccn1)CC2, N[C@H](CCCP(=O)(O)O)C(=O)O, C[N+](C)(C)CCCCCNCC12CC3CC(CC(C3)C1)C2, CCOC(=O)c1c(C)oc2c1c(C=NC1CCS(=O)(=O)C1)c(O)c1ccccc12 (stereo not drawn), N[C@H](CCC(=O)N[C@H](CSN=O)C(=O)NCC(=O)O)C(=O)O, N#CC1=C(N)OC2=C(C(=O)CCC2)C12CCC1(CC2)OCCO1, N#Cc1cccc(-c2cc(NCc3ccccc3)ncn2)c1, C[C@H](CCC(=O)NCC(=O)O)[C@H]1CC[C@H]2[C@H]3[C@@H](C[C@@H](O)[C@]12C)[C@]1(C)CC[C@H](O)C[C@@H]1C[C@@H]3O, Cc1cccc(C(=O)NCN2CCN(c3ccccc3C#N)CC2)c1, Cc1nonc1NCn1nnc2ccccc21, CCOc1nc(NC(C)C)nc(NC(C)C)n1
